From PubChem
JMJD2A Tudor: qHTS Assay for Inhibitors of JMJD2A-Tudor Domain | AlphaScreen JMJD2A-Tudor / H3K4me3 peptide binding | Potency, µM (titrated, usually from 114 µM), without a hit: at the highest dose activity change, negative = inhibition, hits mostly inhibitors | hit rate 4.4% among 390,000 | Lysine-specific demethylase 4A (Homo sapiens), O75164; also: potency is read from the fitted curve at half-maximal effect; % is scaled to controls: 0 for no effect and ±100 for the full control effect; nearly all actives have a fitted effect of over 50% in size
HP1b chromo inh: HTS for Inhibitors of HP1-beta Chromodomain Interactions with Methylated Histone Tails. AlphaScreen HP1-beta / biotin-H3K9me3 peptide binding. hit rate 0.56% among 390,000. Chromobox protein homolog 1 (Homo sapiens), P83916. Potency, µM (doses to about 114 µM), inactives show at the top dose activity change, negative = inhibition, actives largely listed as inhibitors; also: potency is read from the fitted curve at half-maximal effect; nearly all actives have a fitted effect of over 70% in size
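Compound inhibition of the preformed complex between 50 nM HP1-beta and 50 nM biotinylated H3K9me3 peptide was read by AlphaScreen. Buffer was PBS pH 7.4 with 0.01% Tween-20. Incubations ran 30 min at room temperature, with 10 ug/mL donor/acceptor beads.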
TDP1 block: qHTS Assay for Inhibitors of Tyrosyl-DNA Phosphodiesterase (TDP1) | Tyrosyl-DNA phosphodiesterase 1 (Homo sapiens), Q9NUW8 | recombinant TDP1, AlphaScreen DNA substrate cleavage | Potency, µM (top dose mostly 130 µM), for inactives: at the highest dose activity change, negative = inhibition, hits mostly inhibitors | hit rate 0.28% among 350,000; also: potency is read from the fitted curve at half-maximal effect; % is scaled to controls: 0 for no effect and ±100 for the full control effect; nearly all actives have a fitted effect of over 40% in size
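Tdp1 1 nM final; 15 min RT w/ cpd; substrate 15 nM, 5 min; beads 10 ug/ml, 10 min; AlphaScreen read. Neg ctrl: no enzyme.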
CtBP-E1A inh: qHTS Assay for Inhibitors of the CtBP/E1A Interaction; AlphaScreen GST-E1A/His-CtBP binding, 1536-well; active compounds read low; activity change, % (test concentration not listed); hit rate 0.49% among 340,000; AID 651724, 2012; in the data active = activity change below about -65%; inconclusive = mostly about -30% to -63%; also: % is scaled to controls: 0 for no effect and ±100 for the full control effect
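In 5 uL wells, 23 nL compound meets equimolar GST-E1A and His-CtBP (5X stock 125 nM each) for 2 h, 37 °C. Beads (5X, 50 ug/mL) then 1 h, 37 °C, dark.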
BAZ2B inh: qHTS Assay for Inhibitors of BAZ2B. AID 504333, 2011. Bromodomain adjacent to zinc finger domain protein 2B (Homo sapiens), Q9UIF8. hit rate 4.4% among 360,000. AlphaScreen BAZ2B-H3K14Ac peptide displacement. Potency, µM (titrated, usually from 114 µM), inactives show top-dose activity change, negative = inhibition, usual class: inhibitors; also: potency is read from the fitted curve at half-maximal effect; % is scaled to controls: 0 for no effect and ±100 for the full control effect; nearly all actives have a fitted effect of over 60% in size
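Compounds, titrated to a top concentration of 110 uM, were incubated 30 min at room temperature with preformed BAZ2B/acetyl-K14 H3 peptide complex (50 nM each). Proximity signal was measured by AlphaScreen after 20 min with beads.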
Six1-Eya2 inh: qHTS Assay for Inhibitors of the Six1/Eya2 Interaction; AID 651725, 2012; Homeobox protein SIX1 (Homo sapiens) + Protein phosphatase EYA2 (Homo sapiens), …; AlphaScreen GST-Six1/His-Eya2 binding, biochemical; active compounds read low; hit rate 0.56% among 360,000; activity change, % (no concentration beside the values); in the data active = activity change below about -65%; inconclusive = mostly about -30% to -63%; also: % is scaled to controls: 0 for no effect and ±100 for the full control effect
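GST-Six1 + His-Eya2 (5X stock: 250/500 nM); Tris pH 8.0, 300 mM NaCl, 0.05% BSA, 0.02% Tween 20; GSH donor/Ni acceptor beads; 1 h 37 °C dark; AlphaScreen readout.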
Starred values were filed as active, the others as inactive; ? = inconclusive; . = no result given; [ ] = dose if it differs, or a comment. Hits are enriched below; roughly 5.3% of the tested compounds scored in any of these assays. Unless noted, calls follow the shape of the dose curve; as a rule, active = well fitted inhibition curve with a large enough effect; inconclusive = small, poorly fitted or top-dose-only effect; inactive = no such curve, though single readings can be large or run the other way.

SMILES	JMJD2A Tudor	HP1b chromo inh	TDP1 block	CtBP-E1A inh	BAZ2B inh	Six1-Eya2 inh
Cc1cc2nc(-c3ccc(SCc4ccccc4C#N)nc3)[nH]c2cc1C	-14%	-3%	0%	9	2%	-8
O=C(CN1CCC(Cc2ccccc2)CC1)N1CCc2ccccc2C1	?	?	-5%	.	50µM*	1
CC(=O)N1c2ccc(S(=O)(=O)N3CCCCCC3)cc2CC1C(=O)NCc1ccccc1F (stereo unspecified)	-8%	16%	-1%	.	-13%	.
Cc1nn(-c2ccccc2)c(N)c1Sc1cccc([N+](=O)[O-])c1	56µM*	-21%	5%	.	?	-15
Cc1cc(C)c(Cn2c(=O)n(CCCCC(=O)NCc3ccccc3Cl)c(=O)c3ccccc32)c(C)c1	-3%	16%	2%	.	-6%	.
COc1ccccc1CNC(=O)CCC(=O)N1Cc2ccccc2Oc2ncccc21	-2%	32%	0%	.	3%	.
NC(=S)Nc1cccc2cccnc12	-31%	10%	0%	0	?	4
OCCNCCOCCOc1ccccc1-c1ccccc1	3.2µM*	?	-3%	-6	?	-2
O=C(NCCc1csc2nc(-c3ccccc3F)nn12)C(=O)Nc1cc(F)ccc1F	5%	24%[57 µM]	1%	.	-2%	.
COc1ccc(C(c2nnnn2C2CCCCC2)N2CCN(c3ccc(OC)cc3)CC2)cc1 (stereo unspecified)	?	?	12%	?	40µM*	?
O=[N+]([O-])c1ccccc1/C=C\C=N\N1CCN(c2ccccc2)CC1	10µM*	?	11%	-23	4µM*	-66*
COc1ccc(CCNc2nc(-c3ccncc3)cs2)cc1OC	-7%[11.4 µM]	11%	.	-20	-13%	-11
CC(=O)OCCn1c2nc(=O)[nH]c(=O)c-2nc2cc(C)c(C)cc21	-24%	27%	3.5µM*	.	7%	-4
CC(=O)Nc1nc(N2C(=O)c3ccccc3C2=O)n(-c2ccccc2)n1	79µM*	55%	10%	?	?	-28
CC(=O)c1cccc(NC(=O)CN2CCN(Cc3ccccc3)CC2)c1	0.79µM*	?	6%	1	?	3
c1ccc2c(c1)ncn2CCOCCOCCn1cnc2ccccc21	-18%	25%	-4%	-2	71µM*	1
Cc1ccc(N2C(=O)/C(=C/c3ccco3)SC2=S)cc1	?	-16%	-3%	-12	?	-14
CCCc1nc2ccccc2[nH]1	-17%	13%	2%	3	9%	6
CCCCC(=O)Nc1sc2c(c1C#N)CC(C)(C)OC2	45µM*	10%	0%	7	9%	2
CC(C)CC(=O)NC(NC(=S)Nc1cccc2cccnc12)C(Cl)(Cl)Cl (stereo unspecified)	-7%	20%	8%	-7	-1%	-7
Cc1cc(=O)[nH]c(N/N=C/c2c(F)c(F)c(F)c(F)c2F)n1	15%	31%	.	2	?	-2
CCOc1ccc(-c2c(C)nn3c(C)c(C(=O)NCCc4ccccc4)cnc23)cc1OCC	-20%	28%	7%	.	-16%	.
O=C(O)Cc1cccc2ccccc12	-10%	27%	0%	3	5%	0
CCn1c(CNC(=O)c2ccc(OC)cc2)nnc1SCC(=O)Nc1cccc(C)c1C	-2%	44%	3%	.	0%	.
COc1ccc(C)cc1Nc1n[n+](-c2ccccc2)c(-c2c(Cl)cccc2Cl)s1	50µM*	?	.	?	16µM*	?
SMILES	JMJD2A Tudor	HP1b chromo inh	TDP1 block	CtBP-E1A inh	BAZ2B inh	Six1-Eya2 inh
Cc1cc2oc(=O)cc(CSc3nc(N)cc(N)n3)c2cc1C(C)C	-22%	2%	4%	-4	32µM*	-1
CCOc1ccc(CCNC(=O)CSc2nc3ccccc3nc2Cc2ccc(C)cc2)cc1OCC	-12%	24%	0%	.	-5%	.
O=S(=O)(c1cccc(C(F)(F)F)c1)N1CCC(c2cc(-c3cccc4ccccc34)n[nH]2)CC1	40µM*	-1%	1%	-4	?	0
CCN(CC)C(=O)c1[nH]cnc1C(=O)Nc1ccc(Cl)cc1	-33%	37%	2%	1	50µM*	-1
CCn1c(C)c(C)c2cc(C(=O)NC3CCCCCC3)ccc21	?	-19%[57 µM]	3%	.	35µM*	-4
O=C(O)c1cccc(NC(=S)N/N=C/c2cccc(O)c2)c1	-17%	-7%	3%	-7	-23%	-1
Cc1ccccc1OCCCCn1c(CCNC(=O)C(C)(C)C)nc2ccccc21	-26%	12%	6%	.	?	.
Cc1sc2nc(SCC(=O)NCc3ccco3)n(C)c(=O)c2c1C	-17%	18%	-5%	-1	4%	-1
O=c1[nH]c(/C=C/c2ccc(Cl)cc2Cl)c([N+](=O)[O-])c(=O)[nH]1	-21%	6%	.	.	56µM*	-2
Cc1ccc(C)c(CN2C(=O)c3ccccc3S(=O)(=O)c3ccc(C(=O)NCc4ccccc4)cc32)c1	-7%	37%	2%	.	?	.
COc1ccc2c(CNCCc3cccs3)c(C(=O)O)n(Cc3ccccc3C)c2c1	-26%	-1%	3%	.	-15%	.
CCN(CC)c1ccc(/C=C2\NC(=O)NC2=O)cc1	-16%	7%	3%	2	-4%	4
CC1(C2(O)CCCCC2)NCCc2ccccc21 (stereo unspecified)	0.89µM*	71µM*	0%	4	35µM*	-4
O=S(=O)(c1ccc(Br)cc1)N1CCCN(Cc2ccccc2F)CC1	12%	37%	3%	-15	0%	-6
Cc1cc(C)cc(OCC(=O)N(Cc2ccco2)Cc2ccccc2Cl)c1	2%	60%	6%	.	47%	.
CN(O)/C=C/C(=O)c1ccc(Br)cc1	50µM*	-22%	5%	2	-31%	5
